# In the supplement of paper PMC8728848:
# Many of the other results were omitted from the sample, so the strongest signals are more common in it than they were.
# How the values were obtained:
# Assay in all cases: glycan array binding signal (z-score within array); higher = stronger binding
# Details in all cases: glycan notation: IUPAC condensed, linker removed
# [1] = target: Fuc(a1-2)Gal
# How it was run: (§1)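 Glycan array binding is given as a within-array Z-score, which can be read as non-binding when negative. The arrays, 3228 of them, came from the Consortium for Functional Glycomics database and were retained only where the protein sequence was available. Z-scores were averaged across arrays of the same protein sequence at different concentrations or buffers and across linkers.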
# [2] = target: Fuc(a1-2)Gal(b1-3)GalNAc
# How it was run: as §1
# [3] = target: Fuc(a1-2)Gal(b1-4)GlcNAc(b1-2)Man(a1-3)[Fuc(a1-2)Gal(b1-4)GlcNAc(b1-2)Man(a1-6)]Man(b1-4)GlcNAc(b1-4)[Fuc(a1-6)]GlcNAc
# How it was run: as §1
# [4] = target: Fuc(a1-2)[Gal(a1-3)]Gal
# How it was run: as §1
# [5] = target: Fuc(a1-2)[Gal(a1-3)]Gal(b1-3)GlcNAc(b1-2)Man(a1-3)[Fuc(a1-2)[Gal(a1-3)]Gal(b1-3)GlcNAc(b1-2)Man(a1-6)]Man(b1-4)GlcNAc(b1-4)GlcNAc
# How it was run: as §1
# [6] = target: Fuc(a1-2)[GalNAc(a1-4)]Gal(b1-4)GlcNAc
# How it was run: as §1
# [7] = target: Gal(b1-3)Gal
# How it was run: as §1
# [8] = target: Gal(b1-3)Gal(b1-4)GlcNAc
# How it was run: as §1
# [9] = target: Gal(b1-3)GalNAc
# How it was run: as §1
# [10] = target: Gal(b1-3)GalNAc(b1-3)Gal
# How it was run: as §1
# [11] = target: Gal(b1-3)GalNAc(b1-4)Gal(b1-4)Glc
# How it was run: as §1
# [12] = target: Gal(b1-3)GalNAc(b1-4)[Neu5Ac(a2-3)]Gal(b1-4)Glc
# How it was run: as §1
# [13] = target: Gal(b1-3)GlcNAc(b1-2)Man(a1-3)[GlcNAc(b1-4)][Gal(b1-3)GlcNAc(b1-2)Man(a1-6)]Man(b1-4)GlcNAc(b1-4)GlcNAc
# How it was run: as §1
# [14] = target: Gal(b1-3)[Neu5Ac(a2-6)]GalNAc
# How it was run: as §1
# [15] = target: Gal(b1-3)[Neu5Ac(a2-6)]GlcNAc(b1-4)Gal(b1-4)Glc
# How it was run: as §1
# [16] = target: Gal(b1-4)GalNAc(a1-3)[Fuc(a1-2)]Gal(b1-4)GlcNAc
# How it was run: as §1
# [17] = target: Gal(b1-4)Glc6S
# How it was run: as §1
# [18] = target: Gal(b1-4)GlcNAc(b1-2)Man(a1-6)[Man(a1-3)]Man(b1-4)GlcNAc(b1-4)GlcNAc
# How it was run: as §1
# [19] = target: Gal(b1-4)GlcNAc(b1-3)Gal(b1-3)GlcNAc
# How it was run: as §1
# [20] = target: Gal(b1-4)GlcNAc(b1-3)Gal(b1-4)Glc
# How it was run: as §1
# [21] = target: Gal(b1-4)GlcNAc(b1-3)Gal(b1-4)GlcNAc(b1-2)[Gal(b1-4)GlcNAc(b1-3)Gal(b1-4)GlcNAc(b1-6)]Man(a1-6)[Gal(b1-4)GlcNAc(b1-3)Gal(b1-4)GlcNAc(b1-2)Man(a1-3)]Man(b1-4)GlcNAc(b1-4)[Fuc(a1-6)]GlcNAc
# How it was run: as §1
# [22] = target: Gal(b1-4)GlcNAc(b1-3)Gal(b1-4)GlcNAc(b1-3)Gal(b1-4)GlcNAc(b1-2)[Gal(b1-4)GlcNAc(b1-3)Gal(b1-4)GlcNAc(b1-3)Gal(b1-4)GlcNAc(b1-6)]Man(a1-6)[Gal(b1-4)GlcNAc(b1-3)Gal(b1-4)GlcNAc(b1-3)Gal(b1-4)GlcNAc(b1-2)Man(a1-3)]Man(b1-4)GlcNAc(b1-4)[Fuc(a1-6)]GlcNAc
# How it was run: as §1
# [23] = target: Gal(b1-4)GlcNAc(b1-6)Gal(b1-4)GlcNAc
# How it was run: as §1
# [24] = target: Gal(b1-4)GlcNAc(b1-6)[Gal(b1-3)]GalNAc
# How it was run: as §1
# [25] = target: Gal(b1-6)Gal
# How it was run: as §1
# [26] = target: Gal3S(b1-4)GlcNAc
# How it was run: as §1
# [27] = target: Gal3S(b1-4)[Fuc(a1-3)]GlcNAc6S
# How it was run: as §1
# [28] = target: Gal6P(b1-4)GlcNAc
# How it was run: as §1
# [29] = target: Gal6S(b1-3)GlcNAc6S
# How it was run: as §1
# [30] = target: GalNAc(a1-3)GalNAc(b1-3)Gal(a1-4)Gal(b1-4)GlcNAc
# How it was run: as §1
# [31] = target: GlcA3S(b1-3)Gal(b1-4)GlcNAc(b1-2)Man
# How it was run: as §1
# [32] = target: GlcNAc(b1-3)Gal(b1-4)GlcNAc(b1-6)[Gal(b1-3)]GalNAc
# How it was run: as §1
# [33] = target: Man(a1-2)Man(a1-3)Man
# How it was run: as §1
# [34] = target: Man(a1-3)[Man(a1-6)]Man(b1-4)GlcNAc(b1-4)[Fuc(a1-6)]GlcNAc
# How it was run: as §1
# [35] = target: Man(b1-4)GlcNAc
# How it was run: as §1
# [36] = target: Neu5Ac(a2-3)Gal(b1-3)GlcNAc(b1-2)Man(a1-3)[Neu5Ac(a2-3)Gal(b1-3)GlcNAc(b1-2)Man(a1-6)]Man(b1-4)GlcNAc(b1-4)GlcNAc
# How it was run: as §1
# [37] = target: Neu5Ac(a2-3)Gal(b1-3)GlcNAc(b1-6)GalNAc
# How it was run: as §1
# [38] = target: Neu5Ac(a2-3)Gal(b1-4)GlcNAc(b1-3)Gal
# How it was run: as §1
# [39] = target: Neu5Ac(a2-3)Gal(b1-4)GlcNAc(b1-3)Gal(b1-4)GlcNAc(b1-2)Man(a1-3)[Neu5Ac(a2-3)Gal(b1-4)GlcNAc(b1-3)Gal(b1-4)GlcNAc(b1-2)Man(a1-6)]Man(b1-4)GlcNAc(b1-4)GlcNAc
# How it was run: as §1
# [40] = target: Neu5Ac(a2-3)Gal(b1-4)GlcNAc(b1-6)[Gal(b1-3)]GalNAc
# How it was run: as §1
# [41] = target: Neu5Ac(a2-3)Gal(b1-4)[Fuc(a1-3)]GlcNAc(b1-2)Man
# How it was run: as §1
# [42] = target: Neu5Ac(a2-3)Gal(b1-4)[Fuc(a1-3)]GlcNAc(b1-3)Gal(b1-4)GlcNAc
# How it was run: as §1
# [43] = target: Neu5Ac(a2-3)[Neu5Ac(a2-6)]GalNAc
# How it was run: as §1
# [44] = target: Neu5Ac(a2-6)Gal(b1-4)GlcNAc(b1-2)Man(a1-3)[GlcNAc(b1-4)][Neu5Ac(a2-6)Gal(b1-4)GlcNAc(b1-2)Man(a1-6)]Man(b1-4)GlcNAc(b1-4)GlcNAc
# How it was run: as §1
# [45] = target: Neu5Ac(a2-6)Gal(b1-4)GlcNAc(b1-2)Man(a1-6)[Gal(b1-4)GlcNAc(b1-2)Man(a1-3)]Man(b1-4)GlcNAc(b1-4)GlcNAc
# How it was run: as §1
# [46] = target: Neu5Ac(a2-6)Gal(b1-4)GlcNAc(b1-3)Gal(b1-4)GlcNAc(b1-3)Gal(b1-4)GlcNAc
# How it was run: as §1
# [47] = target: Neu5Ac(a2-6)Gal(b1-4)GlcNAc(b1-3)Gal(b1-4)[Fuc(a1-3)]GlcNAc(b1-3)Gal(b1-4)[Fuc(a1-3)]GlcNAc
# How it was run: as §1
# [48] = target: Neu5Ac(a2-6)Gal(b1-4)GlcNAc6S
# How it was run: as §1
# [49] = target: Neu5Ac(b2-6)Gal(b1-4)GlcNAc
# How it was run: as §1
# [50] = target: Neu5Gc(a2-8)Neu5Gc(a2-6)Gal(b1-4)GlcNAc
# How it was run: as §1
binder,measurement,setting,value
Epa1 (Candida glabrata) (protein) MGSSHHHHHHSSGLVPRGSHMTSSNDISLASKDPTTFPLGCSPDITTPKKGLSMELYSYDFRKKGSYPCWDAAYLDPNYPRTGYKSHRLLAKVDGVTGNINFYYHATKGCTPQLGHLPASYNYPKPLTMTNFTMLLYGYFRPKVTGFHTFTISADDLLFVNFGAGNAFDCCRRDSSADHFGNYQAYAIWGSKTAKDELTVHLDAGVYYPIRLFYNNREYDGALSFTFKTESNENTVSDFSEYFFSLDDTEEGCPGLISYD,glycan array binding signal (z-score),[1],-0.506
same,glycan array binding signal (z-score),[2],-0.25
same,glycan array binding signal (z-score),[3],-0.2
same,glycan array binding signal (z-score),[4],-0.213
same,glycan array binding signal (z-score),[5],-0.325
same,glycan array binding signal (z-score),[6],-0.299
same,glycan array binding signal (z-score),[7],3.63
same,glycan array binding signal (z-score),[8],8.5
same,glycan array binding signal (z-score),[9],3.51
same,glycan array binding signal (z-score),[10],6.23
same,glycan array binding signal (z-score),[11],9.89
same,glycan array binding signal (z-score),[12],4.04
same,glycan array binding signal (z-score),[13],0.171
same,glycan array binding signal (z-score),[14],4.22
same,glycan array binding signal (z-score),[15],-0.213
same,glycan array binding signal (z-score),[16],-0.197
same,glycan array binding signal (z-score),[17],0.304
same,glycan array binding signal (z-score),[18],-0.169
same,glycan array binding signal (z-score),[19],-0.155
same,glycan array binding signal (z-score),[20],0.551
same,glycan array binding signal (z-score),[21],3.08
same,glycan array binding signal (z-score),[22],3.06
same,glycan array binding signal (z-score),[23],3.12
same,glycan array binding signal (z-score),[24],4.02
same,glycan array binding signal (z-score),[25],0.429
same,glycan array binding signal (z-score),[26],-0.442
same,glycan array binding signal (z-score),[27],-0.394
same,glycan array binding signal (z-score),[28],-0.272
same,glycan array binding signal (z-score),[29],-0.014
same,glycan array binding signal (z-score),[30],-0.312
same,glycan array binding signal (z-score),[31],-0.3
same,glycan array binding signal (z-score),[32],1.03
same,glycan array binding signal (z-score),[33],-0.318
same,glycan array binding signal (z-score),[34],-0.271
same,glycan array binding signal (z-score),[35],-0.281
same,glycan array binding signal (z-score),[36],-0.325
same,glycan array binding signal (z-score),[37],-0.293
same,glycan array binding signal (z-score),[38],-0.288
same,glycan array binding signal (z-score),[39],-0.257
same,glycan array binding signal (z-score),[40],1.45
same,glycan array binding signal (z-score),[41],-0.346
same,glycan array binding signal (z-score),[42],-0.214
same,glycan array binding signal (z-score),[43],-0.328
same,glycan array binding signal (z-score),[44],-0.32
same,glycan array binding signal (z-score),[45],-0.14
same,glycan array binding signal (z-score),[46],-0.267
same,glycan array binding signal (z-score),[47],-0.272
same,glycan array binding signal (z-score),[48],-0.335
same,glycan array binding signal (z-score),[49],-0.248
same,glycan array binding signal (z-score),[50],-0.309
